Bioassay records (PubChem)
CHOP inhibitor: CHOP inhibition in unfolded protein response. 220,000 compounds, 3.8% hits. inhibition, % at 10 µM. AID 2732. CHO-K1 CHOP-promoter luciferase, tunicamycin-induced, 15-18 h;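 active = compounds that reduced the stress-induced luciferase reporter signal by more than about 70% of percent inhibition, limit read from the data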;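 also: 0% = tunicamycin plus vehicle and 100% = wells without tunicamycin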
RAM inhibit: inhibitors of the yeast RAM network; 190,000 compounds, 1.8% hits; S. cerevisiae dse1pr::URA3 reporter, 5-FOA growth OD615, 2 d; analog-sensitive cbk1-as2 kinase mutant strain; inhibition, % at 50 µM; AID 868;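 active = inhibition above a set limit, 3 SD over mean compound inhibition, cut at about 8.4% in these data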;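 also: 0% = DMSO-only wells with no growth and 100% = 10 µM 1-NA-PP1 full growth; inhibition rescues growth on 5-FOA so higher OD means more RAM inhibition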
WT yeast gro inh: growth inhibition of WT yeast, mitochondrial fusion screen; AID 1362; mitochondrial fusion phenotypic screen, WT strain; inhibition, % at 10 µM; 190,000 compounds, 2.1% hits; in the data active = inhibition above about 58%; tested in S. cerevisiae
Lmaj promast: inhibitors of Leishmania major promastigote growth; Leishmania major promastigotes, resazurin fluorescence viability; inhibition, % at 10 µM; 200,000 compounds, 9% hits; in the data active = inhibition above about 50%;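 also: promastigotes grown with compound for 44 hours at 28 °C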
Starred values were filed as active, the others as inactive; x = no result shown. The list is not random: actives were taken first. Their share in the collection is about 13%.

SMILES	CHOP inhibitor	RAM inhibit	WT yeast gro inh	Lmaj promast
Cc1ccccc1-n1c(SCC(=O)Nc2ccccc2)nc2nc3c(cc2c1=O)CCCC3	6.7	3.3	5.2	97.8*
COCCn1c(=O)[nH]c(=O)c2c1nc(-c1cc(Br)c3c(c1)OCO3)n2Cc1ccccc1	2.6	0.0	5.5	13.2
CN(C)S(=O)(=O)c1cccc(NC(=S)N/N=C/c2cccc(O)c2)c1	9.9	5.3	-47.7	-1.9
COCCNCC(O)CON=C1c2ccccc2-c2ccccc21 (stereo not given)	-0.5	1.5	12.1	40.5
O=C(NC(=S)Nc1cc(C(F)(F)F)ccc1N1CCOCC1)c1ccco1	-13.2	x	x	x
CCOc1ccc(NC(=O)Cn2nnc3c(cnn3-c3ccc(F)cc3)c2=O)cc1	72.2*	4.5	12.4	-7.8
Cc1ccc(C(=O)O/N=C(\N)c2cccc([N+](=O)[O-])c2)cc1	-4.2	4.4	26.9	11.4
Cc1nnc(-c2ccccc2)c(=O)n1/N=C/c1c(O)ccc2ccccc12	26.6	0.5	19.6	97.8*
COc1cc(Nc2c3c(nc4ccccc24)CCCC3)cc(OC)c1OC	-18.9	-0.5	-3.7	66.4*
CNc1sc(C(=O)c2ccc(F)cc2)c(N)c1-c1nc2ccccc2s1	83.8*	3.0	14.6	2.3
COc1ccc(C(=O)COC(=O)C2CCCN2C(=O)C23CC4CC(CC(C4)C2)C3)cc1 (stereo not given)	52.4	3.8	-5.5	55.2*
COc1ccc(-c2cc(C(F)(F)F)n3nc(C(=O)NCCCN4CCOCC4)cc3n2)cc1	23.7	2.6	-10.3	57.3*
COc1ccc(C)cc1S(=O)(=O)N(CC(=O)N1CCOCC1)Cc1ccccc1	33.6	0.0	-14.1	-1.2
Cc1cc2c3c(c1)C1(C(=O)N3C(C)(C)CC2C)C(C#N)=C(N)Oc2n[nH]c(C)c21 (stereo not given)	37.6	0.1	1.9	9.3
COc1ccc(NC(=O)c2ccc(Cl)c(NC(=O)c3ccncc3)c2)cc1	-14.7	-0.5	11.8	76.0*
COc1ccccc1C1CC(c2ccccc2)=NN1C(=S)Nc1ccccc1 (stereo not given)	-0.8	1.6	14.1	78.6*
Nc1c2c(nc3sc4c(c13)CCCC4)CCCCCC2	55.9	0.3	14.8	55.1*
COC(=O)c1ccc(NC(=O)Cc2ccc(C)cc2)cc1	-21.1	2.0	-14.3	64.6*
CC(C)(C)OC(=O)C(Cl)(C(=O)OC(C)(C)C)c1ccc2nnnn2n1	29.3	3.4	-3.7	22.5
CCN(CC)C(=O)c1c(Cl)nc(C)c([N+](=O)[O-])c1C	-21.8	2.3	-7.3	-2.7
CCN1C(=O)C(CC(=O)Nc2c(C)cccc2C)Nc2cc(S(=O)(=O)N(C)C)ccc21 (stereo not given)	12.8	2.2	10.9	-5.1
CCOC(=O)N1CCN(C(=O)CN(C)S(=O)(=O)c2ccc3c(c2)C(C)(C)C(=O)N3C)CC1	-3.3	-0.1	67.6*	-0.4
Cc1ccc2nc(-c3ccccc3O)c(Nc3ccc4c(c3)OCCO4)n2c1	16.3	1.3	12.6	13.2
CCOC(=O)c1c(N)sc(C(=O)Nc2ccccc2)c1C	-21.1	0.0	11.6	58.2*
N/C(=N\OC(=O)c1ccc(Cl)cc1)c1[nH]ncc1Br	-5.2	x	x	x
SMILES	CHOP inhibitor	RAM inhibit	WT yeast gro inh	Lmaj promast
O=S(=O)(c1cccc(C(F)(F)F)c1)N1CCC(O)(c2cccnc2)CC1	17.7	-1.6	-15.9	2.3
CCC(C)c1ccccc1NC(=O)C(C)N(C)Cc1cccc(OC)c1 (stereo not given)	36.8	1.0	8.2	22.2
Cn1c(-c2ccccc2)c(/C=N/NC(=O)c2ccc(O)cc2)c2ccccc21	52.0	x	x	x
Cc1ccc(CNC(=O)CN(C)S(=O)(=O)c2cccc3cccnc23)cc1	-27.7	4.2	11.8	-5.1
Cc1ccc(C(=O)NCC(=O)OCC(=O)c2ccc3c(c2)NC(=O)CO3)cc1	3.9	4.6	-9.2	-7.3
c1ccc(CSc2nnnn2-c2ccccc2)cc1	15.0	-0.6	10.1	-3.3
CCOC(=O)c1cc2sccc2n1CC(=O)N1CCCc2ccccc21	41.8	1.5	-9.8	91.7*
COc1ccc2[nH]c3c4c(ccc3c2c1)C(=O)C=CC4=O	88.6*	x	x	x
COc1cc(OC)cc(-c2cc3nc4c(c(N5CCN(c6ncccn6)CC5)n3n2)CCCC4)c1	15.5	1.1	3.9	52.2*
CCOC(=O)N1CCN(CC(O)c2ccccc2)CC1 (stereo not given)	-6.3	1.5	3.1	-3.3
COc1ccc(S(=O)(=O)Nc2cc(Sc3ncn[nH]3)c(O)c3ccccc23)cc1	18.1	2.2	94.1*	100.4*
COCCn1c(C)cc(C2=NNC(=NC3CC3)SC2)c1C	103.2*	-1.2	9.2	18.2
CCN1C(=O)C(CC(=O)Nc2ccc(F)cc2)N(CCc2ccc(OC)cc2)C1=S (stereo not given)	93.2*	3.5	14.1	6.9
O=C(O)CCc1ccccc1OC(=O)c1ccccc1	-7.2	x	x	x
O=C(CN(c1ccc(F)cc1)S(=O)(=O)c1ccc2c(c1)OCCO2)NCc1ccncc1	2.5	1.1	-25.5	92.2*
